Source: PubChem
DT40 TDP1 CPT: growth inhibition of DT40 Tdp1-/-;hTDP1 cells with camptothecin (screen for TDP1 inhibitors). chicken DT40 Tdp1-/-;hTDP1 cells + 20 nM CPT, ATP luminescence, 48 h. Potency, µM (highest dose often 46.2 µM), usual class: inhibitors. 420,000 tested, 12% active. AID 686979; note: nearly all actives have a fitted effect of over 55% in size
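Cell growth measured by CellTiter-Glo luminescence after a minimum 48 h, 37 C compound exposure with 20 nM CPT in Tdp1-knockout DT40 cells stably expressing hTDP1, seeded 400/well; qHTS titration format.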
HT1080NT lethal: kills 2HG-producing HT-1080-NT fibrosarcoma cells. HT-1080-NT fibrosarcoma viability, CellTiter-Glo ATP luminescence, 48 h. Potency, µM (highest dose often 46.1 µM), most hits filed as cytotoxic. 360,000 tested, 1.6% active. AID 686970;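 note: NT is the 2HG producing partner of a matched IDH1 knockdown line; nearly all actives have a fitted effect of over 55% in size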
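Toxicity toward the 2HG-producing NT line was scored as %Activity, normalised to DMSO and no-cell wells, from CellTiter-Glo luminescence after 48 hours' treatment.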
HT1080 IDH1KD tx: HT-1080 IDH1 knockdown cell toxicity (counter line); HT-1080 IDH1 knockdown viability, ATP luminescence, 48 h; Potency, µM (series often up to 46.1 µM), actives largely listed as cytotoxic; 360,000 tested, 2% active
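Cytotoxicity counter-line: IDH1KD HT-1080, 48 h, CellTiter-Glo. Curves classed by r2, magnitude and activity.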
KB-3-1 cytotox: kills parental KB-3-1 adenocarcinoma cells. KB-3-1 viability, CellTiter-Glo ATP luminescence, 72 h. Potency, µM (doses to about 46.1 µM), actives largely listed as cytotoxic. 400,000 tested, 1.4% active; note: nearly all actives have a fitted effect of over 60% in size
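72 h, 37 °C compound treatment of KB-3-1 parental cells; CellTiter-Glo added, 10 min, luminescence read. Data corrected against DMSO-only plates and normalized before curve fitting.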
TDP1 cell noCPT: qHTS for Inhibitors of human tyrosyl-DNA phosphodiesterase 1 (TDP1): qHTS in cells in absence of CPT; DT40 Tdp1-/- hTDP1 cells, no CPT, ATP luminescence, 48 h; Potency, µM (series often up to 46.2 µM), usual class: inhibitors; 420,000 tested, 15% active; AID 686978, 2013; note: nearly all actives have a fitted effect of over 55% in size
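Cells were dispensed at 400 per well, compounds added by pin tool, plates incubated ≥48 hr at 37 °C, then CellTiter-Glo added for 30 min at room temperature before luminescence reading. Line: DT40 Tdp1-/- complemented with hTDP1; camptothecin omitted.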
KB-V1 cytotox: KB-V1 MDR subline cytotoxicity; KB-V1 MDR cells viability, CellTiter-Glo, 72 h; AID 1347076; 400,000 tested, 3.4% active; Potency, µM (doses to about 46.1 µM), most hits filed as cytotoxic; note: nearly all actives have a fitted effect of over 60% in size
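KB-V1 MDR subline cells in DMEM (phenol-red free, 10% FBS) exposed to compounds in qHTS concentration series for 72 h at 37 degrees C. Viability read by CellTiter-Glo luminescence; concentration-effect curves fitted after normalization and correction.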
Of the large screens only hits and unclear results are named; the others gave an inactive call; ! = not confirmed by another sample. Sampled rows, rich in hits. Any-hit rate of the full collection: about 19%. Calls come from the whole dose curve; as a rule, active = well fitted curve in the direction sought with a large enough effect; inconclusive = small, poorly fitted or top-dose-only effect, or another doubt; inactive = no such curve, though single readings can be large; an effect the other way counts as inactive or inconclusive.

O=C(NCCCn1ccnc1)c1ccccc1NS(=O)(=O)c1ccc(F)c(F)c1	DT40 TDP1 CPT 15.8µM, HT1080 IDH1KD tx inconclusive, TDP1 cell noCPT inconclusive
COC(=O)c1ccccc1NC(=O)CN1CCN(C(=O)c2ccco2)CC1	DT40 TDP1 CPT inconclusive
c1ccc(-c2oc3ncnc(NCCCn4ccnc4)c3c2-c2ccccc2)cc1	DT40 TDP1 CPT 23µM, HT1080NT lethal inconclusive, HT1080 IDH1KD tx inconclusive, TDP1 cell noCPT 18µM
Fc1ccc(NC(=S)Nc2cccc3cnccc23)cc1	KB-3-1 cytotox inconclusive, KB-V1 cytotox inconclusive
Cc1cc(C)c(C)c(S(=O)(=O)Nc2ccccc2C(=O)NCCCN2CCOCC2)c1C	DT40 TDP1 CPT inconclusive, TDP1 cell noCPT inconclusive, KB-V1 cytotox inconclusive
O=C(CN1CCN(C(=O)CCC(=O)N2CCC(c3ccccc3)=N2)CC1)Nc1ccc(F)cc1	DT40 TDP1 CPT inconclusive, KB-3-1 cytotox inconclusive, TDP1 cell noCPT 23.1µM, KB-V1 cytotox inconclusive
O=C(NO)c1ccc(C(=O)N(C2CCCCC2)C2CCCCC2)cc1	DT40 TDP1 CPT 16µM, HT1080NT lethal inconclusive, HT1080 IDH1KD tx inconclusive, KB-3-1 cytotox inconclusive, TDP1 cell noCPT 21µM
CC(C)c1ccccc1NC(=O)c1ccc2ncsc2c1	KB-V1 cytotox inconclusive
C/C(=N\NC(=O)c1ccccc1C)c1ccc(NC(=O)c2cccs2)cc1	DT40 TDP1 CPT inconclusive, TDP1 cell noCPT inconclusive, KB-V1 cytotox 5.8µM
Cc1ccc(OCC(=O)NNC(=O)C(C)Sc2ncnc3sc(C)c(C)c23)cc1 (configuration not stated)	none
Cc1sc(NC(=O)c2cccc([N+](=O)[O-])c2)c(C(N)=O)c1-c1ccc(C(C)(C)C)cc1	DT40 TDP1 CPT inconclusive, TDP1 cell noCPT 20.6µM
Cc1ccc(C(C(=O)NCCc2ccccc2)N(C(=O)c2csnn2)C2CC2)cc1 (configuration not stated)	TDP1 cell noCPT inconclusive, KB-V1 cytotox inconclusive
Cc1ccc(NS(=O)(=O)c2ccc3c(c2)CCN3C(=O)C2CC2)c(C)c1	DT40 TDP1 CPT inconclusive, TDP1 cell noCPT 21µM (no result: HT1080NT lethal, HT1080 IDH1KD tx)
CCc1nc(SC)[nH]c(=O)c1C	none
CCOc1cc(Br)c(C(C)NC(=O)c2cccnc2)cc1OCC (configuration not stated)	DT40 TDP1 CPT 18µM, TDP1 cell noCPT 23µM
Cn1nc(C(C)(C)C)cc1NC(=O)C1(C)CCN1C(=O)CCc1ccccc1 (configuration not stated)	DT40 TDP1 CPT inconclusive, TDP1 cell noCPT inconclusive
CCO[C@@H]1OC(C(=O)N2CCN(Cc3ccc4c(c3)OCO4)CC2)=C[C@H](c2csc3ccccc23)[C@H]1CCCO	HT1080 IDH1KD tx inconclusive, TDP1 cell noCPT 23µM
Cc1nc(SCC(=O)N2CCN(C(=O)c3ccco3)CC2)c2c(C)c(C)sc2n1	DT40 TDP1 CPT inconclusive, TDP1 cell noCPT inconclusive, KB-V1 cytotox inconclusive
Cc1nn(-c2ccc(C(=O)NCC(c3ccco3)N3CCCC3)cc2)c(C)c1Cl (configuration not stated)	DT40 TDP1 CPT inconclusive
Cn1cc(CNCc2ccc(-n3cccn3)cc2)c(-c2ccccc2F)n1	DT40 TDP1 CPT inconclusive, TDP1 cell noCPT 21µM, KB-V1 cytotox inconclusive
O=C(NNC1CC(c2ccccc2)=NN1C(=O)c1ccccc1)c1ccccc1 (configuration not stated)	DT40 TDP1 CPT 25.9µM, TDP1 cell noCPT 23.1µM, KB-V1 cytotox inconclusive
O=C(NCc1ccccc1Cl)c1ccc2nc[nH]c2c1	TDP1 cell noCPT inconclusive, KB-V1 cytotox inconclusive
CC(C)c1ccc(Nc2nc(N3CCOCC3)nc(N3CCOCC3)n2)cc1	DT40 TDP1 CPT 18µM, TDP1 cell noCPT 18µM
CC(=O)Nc1cccc(NC(=S)Nc2ccc(F)cc2F)c1	none
C=CCN1C(=O)C2(OCCCO2)c2cc(C)ccc21	none
O=C(CNc1cccc(C(F)(F)F)c1)N/N=C/c1cn(-c2ccccc2)nc1-c1ccccc1	DT40 TDP1 CPT 16µM, HT1080NT lethal inconclusive, HT1080 IDH1KD tx inconclusive, TDP1 cell noCPT inconclusive
CCCOc1ccc(Nc2nc(SC)ncc2C(=O)OCC)cc1	DT40 TDP1 CPT inconclusive, TDP1 cell noCPT 26µM (no result: HT1080NT lethal, HT1080 IDH1KD tx)
